Results reported in PubChem BioAssay AID743171 (National Center for Advancing Translational Sciences (NCATS), 2013).
Several values for one entry are separate records, joined by “and”; a condition that tells them apart may be missing. Identical values can stand only once. Records with an inconclusive call do not appear. Activity calls are given as the source filed them. Calls follow the shape of the dose curve; as a rule, active = well fitted inhibition curve with a large enough effect; inconclusive = small, poorly fitted or top-dose-only effect; inactive = flat fitted curve, though single readings scatter.

What follows are compounds tested against 15-hydroxyprostaglandin dehydrogenase [NAD(+)] (Homo sapiens) (UniProt P15428) (assay: Extended Characterization of HPGD Inhibitors: Activity in Primary Assay (HPGD)). Conditions: recombinant HPGD, NADH fluorescence, PGE2 substrate; series mostly up to 57.1 µM.
Sequence of 15-hydroxyprostaglandin dehydrogenase [NAD(+)] (Homo sapiens) (P15428 whole entry, looked up): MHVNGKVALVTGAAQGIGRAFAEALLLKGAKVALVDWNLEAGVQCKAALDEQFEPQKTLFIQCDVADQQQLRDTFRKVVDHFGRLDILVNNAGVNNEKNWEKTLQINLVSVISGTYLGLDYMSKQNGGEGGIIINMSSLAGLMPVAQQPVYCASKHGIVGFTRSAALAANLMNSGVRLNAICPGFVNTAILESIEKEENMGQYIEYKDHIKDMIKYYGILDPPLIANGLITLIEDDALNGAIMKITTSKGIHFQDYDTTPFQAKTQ
From the text: The central role of HPGD is to inactivate prostaglandins such as prostaglandin E2 (PGE2) or prostaglandin D2 (PGD2). These prostaglandins are involved in a number of processes, including inflammation, differentiation, and cellular signaling, which makes HPGD an important target for pharmacological intervention. Inhibition of 15-PGDH (HPGD) activity was screened by utilizing prostaglandin as an electron donor and NAD+ as an electron acceptor/cofactor. An increase in the fluorescence intensity due to conversion of NAD+ to NADH was used to measure the enzyme activity. All compounds were screened using a qHTS approach, where compounds are assayed using at least seven concentrations to generate concentration-response curves for every compound. Briefly, qHTS uses an inter-plate dilution method where the first plate contains the highest concentration of a set of compounds in DMSO, while subsequent plates contain the same compounds in the same well locations, but at successive lower concentrations. NIH Chemical Genomics Center [NCGC] NIH Molecular Libraries Probe Centers Network [MLPCN] MLPCN Grant: MH084681 Assay Submitter (PI): Structural Genomics Consortium
Three uL of enzyme (20 nM final concentration) were dispensed to 1536-well Greiner black solid bottom plates. Compounds (23 nL) were transferred via Kalypsys PinTool. The plates were incubated for 15 min at room temperature, and then 1 uL of substrate/cofactor solution (Substrate/cofactor solution: 1 mM NAD+ and 30 uM prostaglandin (Sigma, prostaglandin E2, #P5640)) were added to start the reaction. The plates were immediately transferred to and read 4 times every 30 seconds on a ViewLux High-throughput CCD imager (Perkin-Elmer) using 340 nm excitation and 450 nm emission fluorescence protocol. The fluorescence intensity difference between the last and the first time points, normalized against controls, was used to compute reaction progress.

Potency, active:
Cc1cccc(-n2cnc3cc(C(=O)N4CCCC4)ccc32)c1 383 nM, CC(C)c1cccc(-n2cnc3cc(C(=O)N4CCCCC4)ccc32)c1 68.1 nM, Fc1cccc(CSc2nc3ncc(Br)cc3[nH]2)c1 341 nM, Cc1cc(-c2nnc3n2CCCC3)c(C)n1-c1ccccc1 192 nM, Cc1cccc(-n2cnc3cc(C(=O)N4CCC(C(F)(F)F)CC4)ccc32)c1 1520 nM, O=[N+]([O-])c1ccccc1CSc1nc2ncc(Br)cc2[nH]1 96.1 nM, Cc1cccc(-n2cnc3cc(C(=O)N4CCCC(C(F)(F)F)C4)ccc32)c1 (stereo not given) 68.1 nM, CC(C)(C)c1cccc(-n2cnc3cc(C(=O)N4CCCCC4)ccc32)c1 171 nM, Brc1cnc2nc(SCc3ccccc3)[nH]c2c1 8570 nM, CCOC(=O)c1ccc(-n2cnc3cc(C(=O)N4CCCCC4)ccc32)cc1 13.6 nM, Cc1cc(-c2nnc3n2CCCCCC3)c(C)n1-c1ccccc1 242 nM, O=C(c1ccc2c(c1)ncn2-c1cccc(C(F)(F)F)c1)N1CCCCC1 48.2 nM, COc1ccccc1-n1cnc2cc(C(=O)N3CCCCC3)ccc21 27.1 nM, Cc1cc(-c2nnc3n2CCCCC3)c(C)n1-c1cccc(C(F)(F)F)c1 48.2 nM, Cc1cccc(-n2cnc3cc(C(=O)N4CCC(C#N)CC4)ccc32)c1 19200 nM, Brc1cnc2nc(SCc3ccncc3)[nH]c2c1 1520 nM, c1ccc(-n2ccc(-c3nnc4n3CCCCC4)c2)cc1 607 nM, c1ccc(-n2cc(-c3nnc4n3CCCCC4)c3ccccc32)cc1 681 nM, Cc1ccc(-n2cnc3cc(C(=O)N4CCCCC4)ccc32)cc1 19.2 nM, Brc1cnc2nc(SCc3cccnc3)[nH]c2c1 1360 nM, Cc1cccc(-n2cnc3cc(C(=O)N4CCN(C)CC4)ccc32)c1 2710 nM, Cc1cc(-c2nnc3n2CCCCC3)c(C)n1-c1ccccn1 1080 nM, O=C(c1ccc2c(c1)ncn2-c1ccccc1)N1CCCCC1 21.5 nM, Cc1cccc(-n2cnc3cc(C(=O)N4CCCCC4)ccc32)c1 34.1 nM and 19.2 nM, CCCCNC(=O)c1ccc2c(c1)ncn2-c1cccc(C)c1 1360 nM, Clc1cccc(CSc2nc3ncc(Br)cc3[nH]2)c1 242 nM, Cc1cc(-c2nnc3n2CCCCC3)c(C)n1-c1ccc(F)cc1 121 nM, CC(C)(C)n1cnc2cc(C(=O)N3CCCCC3)ccc21 34.1 nM, Cc1cccc(-n2cnc3cc(C(=O)N4CCCC(C(C)C)C4)ccc32)c1 (stereo not given) 48.2 nM, Cc1cc(-c2nnc3n2CCCCC3)c(C)n1-c1cccc(C#N)c1 76.4 nM, Cc1cccc(-n2cnc3cc(C(=O)NC4CCCC4)ccc32)c1 961 nM, Clc1ccccc1CSc1nc2ncc(Br)cc2[nH]1 54.1 nM, CCCCn1cnc2cc(C(=O)N3CCCCC3)ccc21 68.1 nM, Brc1cnc2nc(SCc3ccccn3)[nH]c2c1 3410 nM, Cc1cc(-c2nnc3n2CCCCC3)c(C)n1-c1ccncc1 383 nM, c1ccc(-n2cc(-c3nnc4n3CCCCC4)cn2)cc1 3830 nM, N#Cc1ccc(CSc2nc3ncc(Br)cc3[nH]2)cc1 482 nM, Cc1cccc(-n2cnc3cc(C(=O)N4CCCCCC4)ccc32)c1 27.1 nM

Potency, inactive:
CC(C)(C)c1ccc(CSc2nc3ncc(Br)cc3[nH]2)cc1, Cc1cccc(-n2cnc3cc(C(=O)N4CCC(N5CCOCC5)CC4)ccc32)c1
